Whole data set: some 33,000 sequences, median “E-score (-0.5 to 0.5)” near -0.01, cut for the highest 2% near 0.26. The entries come from a sample that favours the highest values as a whole.
Each sequence was assayed against Ste12 (UniProt P13574) (assay: PBM E-score (8-mer binding enrichment) (E-score (-0.5 to 0.5)); higher = stronger / more preferred TF binding). Settings: protein concentration: 200 nM; construct: GST-DNA-binding domain.
Method in brief: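 PURExpress in vitro transcription/translation supplied GST-tagged yeast transcription factors, either full-length or DNA-binding domain. Applied at about 100-200 nM to universal all-10-mer Agilent arrays double-stranded by primer extension, the bound protein was detected with fluorescent anti-GST. E-scores, modified Wilcoxon-Mann-Whitney statistics, were given by the Universal PBM Analysis Suite to ungapped eight-base words pooled with their reverse complements after masliner normalisation.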

Sequence of UniProt P13574 (P13574 whole entry, the tested form may be a part): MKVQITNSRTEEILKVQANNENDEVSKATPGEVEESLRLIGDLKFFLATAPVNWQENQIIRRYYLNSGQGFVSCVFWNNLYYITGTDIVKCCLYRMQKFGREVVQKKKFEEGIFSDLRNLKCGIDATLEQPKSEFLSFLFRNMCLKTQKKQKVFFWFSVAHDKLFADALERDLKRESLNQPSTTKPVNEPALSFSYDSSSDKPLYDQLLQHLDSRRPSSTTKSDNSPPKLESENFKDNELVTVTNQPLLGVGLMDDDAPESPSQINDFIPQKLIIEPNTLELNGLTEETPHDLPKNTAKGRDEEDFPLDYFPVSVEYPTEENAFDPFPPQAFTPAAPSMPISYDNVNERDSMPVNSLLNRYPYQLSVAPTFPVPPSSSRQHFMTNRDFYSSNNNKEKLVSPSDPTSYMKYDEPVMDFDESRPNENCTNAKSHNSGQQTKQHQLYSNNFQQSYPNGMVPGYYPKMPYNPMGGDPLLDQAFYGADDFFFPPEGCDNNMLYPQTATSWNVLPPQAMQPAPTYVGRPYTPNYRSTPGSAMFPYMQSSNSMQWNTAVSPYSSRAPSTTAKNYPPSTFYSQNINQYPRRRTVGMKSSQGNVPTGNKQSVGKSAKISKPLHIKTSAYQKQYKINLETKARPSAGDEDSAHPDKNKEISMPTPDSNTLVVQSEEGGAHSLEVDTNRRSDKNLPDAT

Row | Sequence | PBM E-score
1 | ATGTGTCA | 0.119
2 | GGAAAAAC | 0.322
3 | CAAAAATC | 0.123
4 | CCACAAGG | -0.107
5 | AAGCCGGC | 0.0834
6 | GGTCACAA | -0.022
7 | GCCTTCCC | -0.0772
8 | CTAAAATA | 0.181
9 | AAAATATG | 0.241
10 | CGATTTAA | 0.1
11 | GGAGTAGA | -0.0759
12 | AATAGTTG | 0.255
13 | GTCTGATA | 0.16
14 | CAATCGAA | -0.021
15 | ACAAACAG | 0.125
16 | GAAATTAC | 0.176
17 | ATTTTGTG | 0.281
18 | TCTACAAA | 0.138
19 | AACCCGCC | 0.0991
20 | AACAATAC | 0.0824
21 | AAATATGA | 0.308
22 | CTAACGAA | 0.11
23 | GCCTGTTA | 0.00489
24 | AACAAGCC | -0.125
25 | GAATGAGA | -0.00579

Row | Sequence | PBM E-score
26 | ATAAAGTC | 0.167
27 | AGTTACAA | 0.157
28 | ATAATACG | 0.0652
29 | ACAAGAAA | 0.28
30 | AGAACTGG | -0.0181
31 | AGCCTCTG | -0.135
32 | GGTAACCA | -0.12
33 | ATTGAAGA | 0.00866
34 | AATTGCAT | 0.0393
35 | GGCGGGGA | 0.407
36 | TGACATAA | 0.268
37 | GAGACCTA | -0.0109
38 | CTCAATCC | 0.0296
39 | GTCTAACA | -0.0889
40 | CATATATG | 0.18
41 | GCCGCAGC | 0.00254
42 | TTCTGCAA | 0.182
43 | GTATATAC | -0.207
44 | CCCTCCTC | 0.0435
45 | AAAAAATC | 0.363
46 | CTCCCGTC | 0.0578
47 | ACCTTATG | 0.0329
48 | GATGGTAA | 0.0297
49 | CACTGTTA | -0.0596
50 | ACGTCAAA | 0.0313

Row | Sequence | PBM E-score
51 | CAAGACTG | -0.101
52 | CGCGTACC | -0.113
53 | ACTGAGCA | -0.119
54 | ATAAATAA | 0.266
55 | AAAGGGAT | 0.00067
56 | ATATCAAG | 0.139
57 | ATCCGATC | 0.162
58 | CCAGGAGA | -0.24
59 | GCCCTCCC | 0.115
60 | ATTATTAC | 0.269
61 | TAAATTTA | 0.334
62 | ACGTTGAT | 0.0985
63 | CTGTTTCA | 0.484
64 | AGACCTAG | -0.0522
65 | CAACACTA | 0.0388
66 | ATGTATCG | 0.0479
67 | CCCGAACA | 0.128
68 | AGAAATAA | 0.207
69 | CCCTGAAA | 0.181
70 | AAGCAATA | 0.0028
71 | AAAGTCGC | 0.282
72 | GGATAAAC | 0.135
73 | ACCGTTTA | 0.059
74 | CGTTAAAG | 0.0915
75 | ATATTAGA | 0.0159

Row | Sequence | PBM E-score
76 | CAATATGA | 0.0995
77 | AATAAATA | 0.21
78 | AGATGTGA | 0.262
79 | CATATAAA | 0.0963
80 | CCCACCCA | 0.269
81 | GATTTCCC | -0.0998
82 | ATGTTTCC | 0.178
83 | GTTGAAAA | 0.206
84 | AGTTCGAC | -0.147
85 | AATCCAGC | -0.221
86 | AAGAAAAT | 0.254
87 | ACTGTTTA | 0.165
88 | GCATGATA | 0.0794
89 | CTTCAAAC | 0.218
90 | CAAATGAA | 0.238
91 | GAATTCTA | 0.107
92 | ACCTGCTC | -0.0508
93 | CCCCACCC | 0.361
94 | GACCATGC | -0.139
95 | AGCCATGG | -0.192
96 | TAATATAA | 0.287
97 | TAGCGAAA | 0.118
98 | AATGTTAT | 0.265
99 | CTTGTTAC | 0.129
100 | ATTTTTAA | 0.28

Row | Sequence | PBM E-score
101 | CTTTCGAA | 0.0433
102 | AAATATGT | 0.226
103 | CAAACGTA | -0.052
104 | GCACAAAA | 0.165
105 | TGGCCCCA | -0.094
106 | CCACTGAC | -0.126
107 | CGTGTTTA | 0.0319
108 | CCCATAGA | -0.143
109 | GTTCACCA | -0.0697
110 | CGCCCCAG | 0.0509
111 | GAACTTAA | 0.115
112 | TATTAATA | 0.336
113 | CAAACTAA | 0.265
114 | ACTAGCTA | -0.0308
115 | ACGCTCTC | -0.122
116 | TGTTTGAA | 0.378
117 | ACTGGGTG | -0.107
118 | GTGCAAGA | -0.145
119 | CGACCTTA | 0.111
120 | AAAAGAAT | 0.266
121 | AAACACCT | 0.104
122 | CCCCGGGG | -0.186
123 | AGTGGAAA | -0.0995
124 | AACTTTAA | 0.279
125 | CGAAAAAA | 0.308

Row | Sequence | PBM E-score
126 | CGCGCGGA | 0.0633
127 | GACTCTGC | -0.0845
128 | AATTGAAC | -0.0364
129 | AAACTAGT | 0.123
130 | CGGGGAAA | 0.272
131 | CGCCCCTA | 0.214
132 | CGCCCCCA | -0.079
133 | GGAATGAA | 0.281
134 | ACCGGTGC | -0.0741
135 | ACCCAAAC | 0.285
136 | ATTTAGCG | -0.0176
137 | AAGAAGAA | 0.123
138 | GCCTGCGC | -0.119
139 | CGTAAAGA | -0.0705
140 | GGACAGAA | 0.136
141 | AAGTGGGC | -0.0304
142 | CACCGTGC | 0.131
143 | AACATTAA | 0.301
144 | AATGGAGC | -0.0645
145 | CTTCACCC | 0.0896
146 | CTGTAAAA | 0.219
147 | TTATGAAA | 0.431
148 | ATAAAAAA | 0.248
149 | ATTGTTAG | 0.0697
150 | ACTTGAAG | 0.119

Row | Sequence | PBM E-score
151 | ATTAAAAT | 0.32
152 | AAAATGAC | 0.121
153 | ACGTTCTC | 0.0364
154 | CACGTTTA | -0.00355
155 | CGGTAACG | -0.141
156 | ACTAGGTG | -0.199
157 | TAGTGAAA | 0.324
158 | CGGCTATC | -0.174
159 | GTTTGATA | 0.301
160 | GTTTTTCA | 0.217
161 | ACGAAAGG | 0.0336
162 | ATCAAAAT | 0.192
163 | GCCAATGA | -0.228
164 | GGGTGGAC | -0.226
165 | AATAGCAA | 0.00204
166 | CGGGACTA | -0.0932
167 | TGTAACAA | 0.333
168 | TACAGACA | 0.0984
169 | CTTTGCTA | 0.162
170 | AGAAAAAA | 0.19
171 | ATTAAATA | 0.292
172 | GCGGTTTA | 0.13
